Source: PubChem BioAssay (NCI)
Compounds without any hit were thinned out: in the full panel of roughly 83,000, 20% have a hit.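 Cell lines were cultured in 96-well plates, exposed to a single compound concentration, and assessed for percent growth 48 hours later.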 The source made the active and inactive calls. How the source made its calls: active means growth percent below 10; inactive means the rest.

Key:
Test in all cases: NCI-60 one-dose screen, 48 h (100 = growth as untreated, 0 = no growth, -100 = all killed)
Conditions in all cases: 10 µM unless noted
DU-145 prostate = system: DU-145 prostate
K-562 leukemia = system: K-562 leukemia
MALME-3M melanoma = system: MALME-3M melanoma
MDA-MB-231 breast = system: MDA-MB-231 breast
RXF 393 renal = system: RXF 393 renal
SF-268 CNS = system: SF-268 CNS
SF-295 CNS = system: SF-295 CNS
SF-539 CNS = system: SF-539 CNS
UACC-257 melanoma = system: UACC-257 melanoma
M14 melanoma = system: M14 melanoma
HCT-15 colon = system: HCT-15 colon
HT29 colon = system: HT29 colon
SNB-75 CNS = system: SNB-75 CNS
SNB-19 CNS = system: SNB-19 CNS
U251 CNS = system: U251 CNS
PC-3 prostate = system: PC-3 prostate
SK-MEL-5 melanoma = system: SK-MEL-5 melanoma
UACC-62 melanoma = system: UACC-62 melanoma
LOX IMVI melanoma = system: LOX IMVI melanoma
SK-MEL-28 melanoma = system: SK-MEL-28 melanoma

Measured: growth

Cc1cc(NCc2cc(Nc3ccnc4cc(Cl)ccc34)ccc2F)nc(N2CCOCC2)n1
inactive: DU-145 prostate 23.8% | MDA-MB-231 breast 19.1% | SF-268 CNS 42.4% | UACC-257 melanoma 50.8% | HCT-15 colon 12.4% | SNB-19 CNS 56.1% | PC-3 prostate 37.5% | SK-MEL-5 melanoma 28.4%
active: K-562 leukemia 4.21% | MALME-3M melanoma -0.307% | RXF 393 renal -3.51% | SF-295 CNS -71.6% | SF-539 CNS -29.4% | M14 melanoma -22.9% | HT29 colon 8.57% | SNB-75 CNS -22.2% | U251 CNS -48% | UACC-62 melanoma 4.01% | LOX IMVI melanoma -78.4% | SK-MEL-28 melanoma 5.36%

COc1cccc(-c2nc3sccn3c2/C=C/C(=O)c2ccc(C(F)(F)F)cc2)c1
inactive: DU-145 prostate 88.4% | K-562 leukemia 51.8% | MALME-3M melanoma 104% | MDA-MB-231 breast 89.6% | RXF 393 renal 67.7% | SF-268 CNS 89.2% | SF-295 CNS 106% | SF-539 CNS 96.6% | UACC-257 melanoma 73.9% | M14 melanoma 85.4% | HCT-15 colon 69.1% | HT29 colon 75.3% | SNB-75 CNS 81.7% | SNB-19 CNS 79.7% | U251 CNS 83.2% | PC-3 prostate 63.2% | SK-MEL-5 melanoma 71.5% | UACC-62 melanoma 66.1% | LOX IMVI melanoma 88.3% | SK-MEL-28 melanoma 83.6%

Cc1ccc(Cl)cc1NC(=O)c1cc2ccccc2cc1O
inactive: SNB-19 CNS 22.8%
active: DU-145 prostate 7.76% | K-562 leukemia -33.7% | MALME-3M melanoma -32.6% | MDA-MB-231 breast -56.8% | RXF 393 renal -15.6% | SF-268 CNS 9.58% | SF-295 CNS -9.44% | SF-539 CNS -0.708% | UACC-257 melanoma -7.13% | M14 melanoma 2.88% | HCT-15 colon 8.41% | HT29 colon 7.43% | SNB-75 CNS -14.3% | U251 CNS 2.92% | PC-3 prostate -12.6% | SK-MEL-5 melanoma -74.4% | UACC-62 melanoma -11.5% | LOX IMVI melanoma 3.41% | SK-MEL-28 melanoma 9.98%

COC(=O)[C@]12CC[C@@H](C)[C@H](C)[C@@H]1C1=CC[C@@H]3[C@@]4(C)C(C=O)=C[C@@](C)(COC(C)=O)C4=CC[C@@]3(C)[C@]1(C)CC2
inactive: SNB-75 CNS 15.7% | SNB-19 CNS 29.8% | PC-3 prostate 12.7%
active: DU-145 prostate -6.88% | K-562 leukemia 5.59% | MALME-3M melanoma -65.5% | MDA-MB-231 breast -26.6% | RXF 393 renal -58.9% | SF-268 CNS -3.01% | SF-295 CNS 0.263% | SF-539 CNS -50.8% | UACC-257 melanoma -41.3% | M14 melanoma -48.4% | HCT-15 colon -41.6% | HT29 colon -31.5% | U251 CNS -25.8% | SK-MEL-5 melanoma -36.6% | UACC-62 melanoma -11.1% | LOX IMVI melanoma -93.7% | SK-MEL-28 melanoma -60.2%

O=c1c2cc(F)ccc2sc2c(NCCN3CCCCC3)nc3ccccc3c12
inactive: DU-145 prostate 53.5% | MALME-3M melanoma 58.5% | MDA-MB-231 breast 35.5% | RXF 393 renal 39.7% | SF-268 CNS 49.7% | SF-295 CNS 56% | SF-539 CNS 70.1% | UACC-257 melanoma 65.1% | HCT-15 colon 13.7% | HT29 colon 10.7% | SNB-75 CNS 37.3% | SNB-19 CNS 66.6% | U251 CNS 40.1% | PC-3 prostate 53.1% | SK-MEL-5 melanoma 70.1% | UACC-62 melanoma 36.7%
active: K-562 leukemia -30.8% | M14 melanoma -61.7% | LOX IMVI melanoma -62.8% | SK-MEL-28 melanoma -14.9%

Cc1cc(=O)[nH]c(N=Nc2c(O)[nH]c3ccccc23)n1
inactive: DU-145 prostate 117% | K-562 leukemia 116% | MALME-3M melanoma 127% | MDA-MB-231 breast 97.2% | RXF 393 renal 117% | SF-268 CNS 105% | SF-295 CNS 114% | SF-539 CNS 105% | UACC-257 melanoma 112% | M14 melanoma 100% | HCT-15 colon 109% | HT29 colon 106% | SNB-75 CNS 105% | SNB-19 CNS 103% | U251 CNS 103% | PC-3 prostate 97.9% | SK-MEL-5 melanoma 103% | UACC-62 melanoma 106% | LOX IMVI melanoma 99.8% | SK-MEL-28 melanoma 111%

Cc1ccc(C(=O)C2=C(O)C(=O)N(Cc3cccnc3)C2c2ccccc2F)o1 (stereo not given)
inactive: DU-145 prostate 105% | K-562 leukemia 76.7% | MALME-3M melanoma 101% | MDA-MB-231 breast 106% | RXF 393 renal 95.8% | SF-268 CNS 98.1% | SF-295 CNS 93.1% | SF-539 CNS 95.1% | UACC-257 melanoma 95.7% | M14 melanoma 101% | HCT-15 colon 93.8% | HT29 colon 108% | SNB-75 CNS 94.6% | SNB-19 CNS 105% | U251 CNS 91.6% | PC-3 prostate 96.7% | SK-MEL-5 melanoma 100% | UACC-62 melanoma 102% | LOX IMVI melanoma 80.8% | SK-MEL-28 melanoma 115%

S=C(c1ccc2c(c1)OCO2)N1CCN(c2ccccc2Cl)CC1
inactive: DU-145 prostate 105% | K-562 leukemia 108% | MALME-3M melanoma 72% | MDA-MB-231 breast 98.7% | RXF 393 renal 109% | SF-268 CNS 94% | SF-295 CNS 118% | SF-539 CNS 102% | UACC-257 melanoma 96.2% | M14 melanoma 99.3% | HCT-15 colon 96.2% | HT29 colon 93.6% | SNB-75 CNS 100% | SNB-19 CNS 99.4% | U251 CNS 95.2% | PC-3 prostate 84.7% | SK-MEL-5 melanoma 89.6% | UACC-62 melanoma 89.5% | LOX IMVI melanoma 111% | SK-MEL-28 melanoma 103%

COc1ccc2c(c1)O/C(=C\c1cccc(OCC(=O)Nc3nc4ccccc4s3)c1)C2=O
active: K-562 leukemia 5.15% | MALME-3M melanoma -43.8% | RXF 393 renal -29.3% | LOX IMVI melanoma -85%
inactive: DU-145 prostate 28.6% | MDA-MB-231 breast 74.8% | SF-268 CNS 24.2% | SF-295 CNS 99.7% | SF-539 CNS 97.6% | UACC-257 melanoma 106% | M14 melanoma 42.9% | HCT-15 colon 81.5% | HT29 colon 110% | SNB-75 CNS 102% | SNB-19 CNS 83.6% | U251 CNS 70.5% | PC-3 prostate 35% | SK-MEL-5 melanoma 96.7% | UACC-62 melanoma 83.9% | SK-MEL-28 melanoma 96.7%

COc1cc(CCC[P+](c2ccccc2)(c2ccccc2)c2ccccc2)cc2c1OCO2
inactive: DU-145 prostate 48.2% | K-562 leukemia 21.8% | MALME-3M melanoma 14.6% | MDA-MB-231 breast 29% | RXF 393 renal 76.3% | SF-268 CNS 26.1% | SF-295 CNS 68.6% | SF-539 CNS 43% | UACC-257 melanoma 17.4% | M14 melanoma 30.8% | HCT-15 colon 106% | HT29 colon 79.3% | SNB-75 CNS 12.7% | SNB-19 CNS 14.9% | U251 CNS 23.9% | PC-3 prostate 16.7% | LOX IMVI melanoma 32% | SK-MEL-28 melanoma 27.1%
active: SK-MEL-5 melanoma -41.2% | UACC-62 melanoma -3.87%

CCOC(=O)c1ccc(N2NC(=O)/C(=C/c3ccc([N+](=O)[O-])o3)C2=O)cc1
inactive: DU-145 prostate 113% | K-562 leukemia 114% | MALME-3M melanoma 105% | MDA-MB-231 breast 133% | RXF 393 renal 44% | SF-268 CNS 99.8% | SF-295 CNS 118% | SF-539 CNS 108% | UACC-257 melanoma 90.7% | M14 melanoma 116% | HCT-15 colon 96.6% | HT29 colon 114% | SNB-75 CNS 99.9% | SNB-19 CNS 115% | U251 CNS 108% | PC-3 prostate 79.2% | SK-MEL-5 melanoma 108% | UACC-62 melanoma 112% | LOX IMVI melanoma 91.6% | SK-MEL-28 melanoma 108%

CCN(CC)S(=O)(=O)c1cccc(-c2ccc3c(NC(=O)C4CC4)n[nH]c3c2)c1
active: K-562 leukemia 9.65% [6.25 µM] | RXF 393 renal -11.7% [6.25 µM] | SF-295 CNS 5.94% [6.25 µM] | SF-539 CNS -2.68% [6.25 µM] | M14 melanoma 8.28% [6.25 µM] | HT29 colon 3.07% [6.25 µM] | SNB-75 CNS -7.53% [6.25 µM] | SK-MEL-5 melanoma -37.2% [6.25 µM]
inactive: DU-145 prostate 25.4% [6.25 µM] | MALME-3M melanoma 21.1% [6.25 µM] | MDA-MB-231 breast 38.5% [6.25 µM] | SF-268 CNS 35.8% [6.25 µM] | UACC-257 melanoma 21.5% [6.25 µM] | HCT-15 colon 23.5% [6.25 µM] | SNB-19 CNS 30.6% [6.25 µM] | U251 CNS 12.1% [6.25 µM] | PC-3 prostate 16.9% [6.25 µM] | UACC-62 melanoma 28.7% [6.25 µM] | LOX IMVI melanoma 10.5% [6.25 µM] | SK-MEL-28 melanoma 29.2% [6.25 µM]

COc1ccc(C(=O)/C=C/c2c(C(F)(F)F)nc3sccn23)cc1OC
inactive: MALME-3M melanoma 71.4% | MDA-MB-231 breast 36.8% | RXF 393 renal 39.1% | SF-268 CNS 15.4% | UACC-257 melanoma 56.8% | M14 melanoma 28.5% | HCT-15 colon 24.6% | HT29 colon 12.3% | SNB-75 CNS 14.3% | SNB-19 CNS 33% | U251 CNS 15.1% | PC-3 prostate 53.3% | SK-MEL-5 melanoma 31.7% | UACC-62 melanoma 20.6% | SK-MEL-28 melanoma 52.7%
active: DU-145 prostate -24.6% | K-562 leukemia -15.1% | SF-295 CNS -9.31% | SF-539 CNS -5.52% | LOX IMVI melanoma 5.55%

COc1ccc(-c2nc(SCCC(C)C)nc(N/N=C\c3cccc(Cl)c3)c2C#N)cc1
active: SNB-75 CNS 4.61%
inactive: DU-145 prostate 85.4% | K-562 leukemia 79.7% | MALME-3M melanoma 111% | MDA-MB-231 breast 53% | RXF 393 renal 87.5% | SF-268 CNS 71.1% | SF-295 CNS 55% | SF-539 CNS 84.3% | UACC-257 melanoma 87.3% | M14 melanoma 101% | HCT-15 colon 82.2% | HT29 colon 83.2% | SNB-19 CNS 76.2% | U251 CNS 29.1% | PC-3 prostate 83.7% | SK-MEL-5 melanoma 96% | UACC-62 melanoma 89.6% | LOX IMVI melanoma 70.9% | SK-MEL-28 melanoma 112%

NS(=O)(=O)c1cnccc1Oc1cccc2cccnc12
inactive: DU-145 prostate 108% | K-562 leukemia 82.4% | MALME-3M melanoma 96% | MDA-MB-231 breast 102% | RXF 393 renal 104% | SF-268 CNS 101% | SF-295 CNS 120% | SF-539 CNS 88.3% | UACC-257 melanoma 114% | M14 melanoma 98.8% | HCT-15 colon 90.5% | HT29 colon 107% | SNB-75 CNS 89.6% | SNB-19 CNS 99.6% | U251 CNS 102% | PC-3 prostate 95.9% | SK-MEL-5 melanoma 106% | UACC-62 melanoma 104% | LOX IMVI melanoma 96% | SK-MEL-28 melanoma 109%
